About 7,900 targets were measured; listed, in parts, are those with a hit and a random draw of the rest. About 0.6% of all pairs of compound and target were hits. Unmarked numbers belong to inactive results.
Legend:
Experiment in all cases: log2 fold change, soluble protein after heating vs DMSO (PISA); higher = thermal stabilisation; K562 cells, 10 uM, 30 min; active = over 0.2 and 3.5 SD of the protein, either way, in both replicates (recomputed)
[1] = compound: CC(C)(O)CC(=O)NCCn1ccc2ncnc(Nc3ccc(Oc4cccc(C(F)(F)F)c4)c(Cl)c3)c21
In short: (§1)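 K562 cells (2×10^6 cells/mL) were treated with 10 μM compound for 30 min, and aliquots were heated for 3 min over 48°C-58°C. Pooled aliquots were extracted in PBS with 0.5% NP-40 at 4°C, and the supernatant after 21,000xg for 90 min was measured by TMTpro 16plex LC-MS/MS with channel sums equalised. Reported thermal stability, relative to control samples and from duplicates, is a log2 fold change.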

[2] = compound: CC1=C(C2=C(C=C1)C(=O)C3=CC=CC=C3N2CCCN)C
In short: as §1

[3] = compound: C=CC(=O)N1CCC[C@@H](n2nc(-c3ccc(Oc4ccccc4)cc3)c3c(N)ncnc32)C1 [ibrutinib]
In short: as §1

[4] = compound: CC(C)C1=C2N=C(C=C(N2N=C1)NCC3=CC=CC=C3)NCCCCCCN
In short: as §1

[5] = compound: C1COCCN1CCN2C3=CC=CC=C3N=C2NC(=O)C4=CC(=CC=C4)[N+](=O)[O-] [IRAK-1-4 Inhibitor I]
In short: as §1

[6] = compound: CC(=O)c1cnc2ccc(-c3cc(Cl)c(O)c(Cl)c3)nc2c1N[C@H]1CC[C@H](CN(C)C)CC1
In short: as §1

[7] = compound: CC(C)N(C[C@H]1O[C@@H](n2cnc3c(N)ncnc32)[C@H](O)[C@@H]1O)[C@H]1C[C@@H](CCc2nc3cc(C(C)(C)C)ccc3[nH]2)C1 [pinometostat]
In short: as §1

[8] = compound: CC1=C(C(CC(=O)N1)C2=CC=C(C=C2)C(F)(F)F)C(=O)NC3=C(C=C4C(=C3)C=NN4)F
In short: as §1

[9] = compound: CC(C)(C)Cn1c(N)nc2ccc(-c3[nH]c(C(C)(C)C)nc3-c3ccc(F)cc3)nc21 [ralimetinib]
In short: as §1

[10] = compound: CC(C)C[C@@H](C=O)NC(=O)[C@H](CC(C)C)NC(=O)[C@H](CC(C)C)NC(=O)OCc1ccccc1
In short: as §1

UniProt Q70IA6, sequence (Q70IA6 whole entry, looked up): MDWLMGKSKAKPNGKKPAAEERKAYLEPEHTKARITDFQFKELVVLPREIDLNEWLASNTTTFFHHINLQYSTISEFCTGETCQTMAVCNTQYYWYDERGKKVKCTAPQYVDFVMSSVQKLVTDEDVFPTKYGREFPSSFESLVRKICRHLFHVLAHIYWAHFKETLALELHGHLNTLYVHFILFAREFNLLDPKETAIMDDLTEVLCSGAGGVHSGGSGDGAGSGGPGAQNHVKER
UniProt P0C024, sequence (P0C024 whole entry, looked up): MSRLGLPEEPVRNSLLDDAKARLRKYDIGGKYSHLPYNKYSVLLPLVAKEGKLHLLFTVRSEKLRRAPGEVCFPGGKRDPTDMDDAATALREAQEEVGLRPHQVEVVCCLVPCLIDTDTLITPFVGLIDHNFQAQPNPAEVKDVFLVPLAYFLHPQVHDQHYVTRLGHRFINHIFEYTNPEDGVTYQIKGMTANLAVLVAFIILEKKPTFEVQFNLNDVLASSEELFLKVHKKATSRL
UniProt O75052, sequence (O75052 whole entry, looked up): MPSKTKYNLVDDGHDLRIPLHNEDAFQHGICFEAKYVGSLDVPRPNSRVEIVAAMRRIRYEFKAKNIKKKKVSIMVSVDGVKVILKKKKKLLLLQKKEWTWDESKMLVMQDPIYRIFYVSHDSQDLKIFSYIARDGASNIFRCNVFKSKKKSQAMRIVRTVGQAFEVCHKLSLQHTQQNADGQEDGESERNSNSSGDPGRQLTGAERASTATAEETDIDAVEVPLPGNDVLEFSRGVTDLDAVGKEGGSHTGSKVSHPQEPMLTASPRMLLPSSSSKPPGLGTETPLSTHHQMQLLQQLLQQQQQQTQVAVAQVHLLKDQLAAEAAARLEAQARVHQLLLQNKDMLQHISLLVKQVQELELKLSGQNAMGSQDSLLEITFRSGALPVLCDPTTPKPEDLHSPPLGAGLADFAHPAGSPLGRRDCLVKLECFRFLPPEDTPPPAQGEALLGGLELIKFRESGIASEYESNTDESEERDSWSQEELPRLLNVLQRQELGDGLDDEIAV
UniProt Q69YL0, sequence (Q69YL0 whole entry, looked up): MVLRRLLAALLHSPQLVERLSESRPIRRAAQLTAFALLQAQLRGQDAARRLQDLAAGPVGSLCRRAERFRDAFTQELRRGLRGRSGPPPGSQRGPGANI
UniProt Q15746, sequence (Q15746 whole entry, looked up): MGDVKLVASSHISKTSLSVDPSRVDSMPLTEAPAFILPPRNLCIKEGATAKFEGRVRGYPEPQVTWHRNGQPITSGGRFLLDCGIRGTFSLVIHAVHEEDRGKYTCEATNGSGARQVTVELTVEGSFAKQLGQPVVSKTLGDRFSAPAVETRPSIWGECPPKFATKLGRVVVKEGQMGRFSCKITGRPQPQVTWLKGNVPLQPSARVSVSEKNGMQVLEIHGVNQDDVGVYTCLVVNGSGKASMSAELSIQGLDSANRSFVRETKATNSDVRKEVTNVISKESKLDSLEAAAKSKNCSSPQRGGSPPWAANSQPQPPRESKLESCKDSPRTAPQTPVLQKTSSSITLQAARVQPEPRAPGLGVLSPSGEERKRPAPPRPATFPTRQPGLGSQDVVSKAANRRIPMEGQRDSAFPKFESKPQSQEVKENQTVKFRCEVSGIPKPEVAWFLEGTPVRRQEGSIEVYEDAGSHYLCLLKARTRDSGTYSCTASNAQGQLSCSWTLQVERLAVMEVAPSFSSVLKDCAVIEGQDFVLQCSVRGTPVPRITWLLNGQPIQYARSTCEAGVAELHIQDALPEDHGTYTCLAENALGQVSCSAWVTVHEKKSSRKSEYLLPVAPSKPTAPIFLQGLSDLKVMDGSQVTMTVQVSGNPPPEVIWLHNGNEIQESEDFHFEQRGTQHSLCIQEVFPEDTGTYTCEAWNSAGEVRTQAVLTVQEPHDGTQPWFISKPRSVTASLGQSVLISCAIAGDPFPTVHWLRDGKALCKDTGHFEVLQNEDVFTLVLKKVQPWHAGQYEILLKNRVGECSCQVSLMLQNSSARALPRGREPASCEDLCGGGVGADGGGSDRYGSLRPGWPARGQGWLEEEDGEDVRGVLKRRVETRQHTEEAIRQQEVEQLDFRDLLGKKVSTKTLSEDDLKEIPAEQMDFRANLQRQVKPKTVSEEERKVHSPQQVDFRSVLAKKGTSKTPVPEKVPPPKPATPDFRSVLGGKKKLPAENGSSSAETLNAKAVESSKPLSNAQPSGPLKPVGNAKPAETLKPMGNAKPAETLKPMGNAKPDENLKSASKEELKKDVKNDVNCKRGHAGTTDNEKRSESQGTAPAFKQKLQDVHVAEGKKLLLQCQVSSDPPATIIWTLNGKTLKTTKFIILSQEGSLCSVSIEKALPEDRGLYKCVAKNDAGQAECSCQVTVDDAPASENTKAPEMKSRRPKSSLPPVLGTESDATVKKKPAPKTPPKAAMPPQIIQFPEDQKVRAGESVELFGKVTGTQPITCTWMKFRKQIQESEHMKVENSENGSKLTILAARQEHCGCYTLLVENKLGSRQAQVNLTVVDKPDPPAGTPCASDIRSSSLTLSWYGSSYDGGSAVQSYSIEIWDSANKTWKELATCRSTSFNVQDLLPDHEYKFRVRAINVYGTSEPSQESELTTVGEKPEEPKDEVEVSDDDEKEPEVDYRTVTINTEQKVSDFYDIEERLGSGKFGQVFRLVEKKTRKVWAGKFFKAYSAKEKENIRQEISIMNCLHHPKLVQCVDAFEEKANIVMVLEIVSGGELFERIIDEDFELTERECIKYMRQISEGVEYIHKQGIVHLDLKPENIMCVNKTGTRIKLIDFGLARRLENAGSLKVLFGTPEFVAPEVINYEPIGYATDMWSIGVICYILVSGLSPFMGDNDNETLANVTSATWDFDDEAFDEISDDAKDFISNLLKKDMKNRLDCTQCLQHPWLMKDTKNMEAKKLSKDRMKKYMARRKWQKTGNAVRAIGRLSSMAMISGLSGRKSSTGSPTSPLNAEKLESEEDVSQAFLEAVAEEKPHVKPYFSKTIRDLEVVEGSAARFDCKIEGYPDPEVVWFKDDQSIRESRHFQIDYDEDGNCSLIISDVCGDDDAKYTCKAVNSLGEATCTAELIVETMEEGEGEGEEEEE
NA, A0A494C071, sequence (A0A494C071 whole entry, looked up): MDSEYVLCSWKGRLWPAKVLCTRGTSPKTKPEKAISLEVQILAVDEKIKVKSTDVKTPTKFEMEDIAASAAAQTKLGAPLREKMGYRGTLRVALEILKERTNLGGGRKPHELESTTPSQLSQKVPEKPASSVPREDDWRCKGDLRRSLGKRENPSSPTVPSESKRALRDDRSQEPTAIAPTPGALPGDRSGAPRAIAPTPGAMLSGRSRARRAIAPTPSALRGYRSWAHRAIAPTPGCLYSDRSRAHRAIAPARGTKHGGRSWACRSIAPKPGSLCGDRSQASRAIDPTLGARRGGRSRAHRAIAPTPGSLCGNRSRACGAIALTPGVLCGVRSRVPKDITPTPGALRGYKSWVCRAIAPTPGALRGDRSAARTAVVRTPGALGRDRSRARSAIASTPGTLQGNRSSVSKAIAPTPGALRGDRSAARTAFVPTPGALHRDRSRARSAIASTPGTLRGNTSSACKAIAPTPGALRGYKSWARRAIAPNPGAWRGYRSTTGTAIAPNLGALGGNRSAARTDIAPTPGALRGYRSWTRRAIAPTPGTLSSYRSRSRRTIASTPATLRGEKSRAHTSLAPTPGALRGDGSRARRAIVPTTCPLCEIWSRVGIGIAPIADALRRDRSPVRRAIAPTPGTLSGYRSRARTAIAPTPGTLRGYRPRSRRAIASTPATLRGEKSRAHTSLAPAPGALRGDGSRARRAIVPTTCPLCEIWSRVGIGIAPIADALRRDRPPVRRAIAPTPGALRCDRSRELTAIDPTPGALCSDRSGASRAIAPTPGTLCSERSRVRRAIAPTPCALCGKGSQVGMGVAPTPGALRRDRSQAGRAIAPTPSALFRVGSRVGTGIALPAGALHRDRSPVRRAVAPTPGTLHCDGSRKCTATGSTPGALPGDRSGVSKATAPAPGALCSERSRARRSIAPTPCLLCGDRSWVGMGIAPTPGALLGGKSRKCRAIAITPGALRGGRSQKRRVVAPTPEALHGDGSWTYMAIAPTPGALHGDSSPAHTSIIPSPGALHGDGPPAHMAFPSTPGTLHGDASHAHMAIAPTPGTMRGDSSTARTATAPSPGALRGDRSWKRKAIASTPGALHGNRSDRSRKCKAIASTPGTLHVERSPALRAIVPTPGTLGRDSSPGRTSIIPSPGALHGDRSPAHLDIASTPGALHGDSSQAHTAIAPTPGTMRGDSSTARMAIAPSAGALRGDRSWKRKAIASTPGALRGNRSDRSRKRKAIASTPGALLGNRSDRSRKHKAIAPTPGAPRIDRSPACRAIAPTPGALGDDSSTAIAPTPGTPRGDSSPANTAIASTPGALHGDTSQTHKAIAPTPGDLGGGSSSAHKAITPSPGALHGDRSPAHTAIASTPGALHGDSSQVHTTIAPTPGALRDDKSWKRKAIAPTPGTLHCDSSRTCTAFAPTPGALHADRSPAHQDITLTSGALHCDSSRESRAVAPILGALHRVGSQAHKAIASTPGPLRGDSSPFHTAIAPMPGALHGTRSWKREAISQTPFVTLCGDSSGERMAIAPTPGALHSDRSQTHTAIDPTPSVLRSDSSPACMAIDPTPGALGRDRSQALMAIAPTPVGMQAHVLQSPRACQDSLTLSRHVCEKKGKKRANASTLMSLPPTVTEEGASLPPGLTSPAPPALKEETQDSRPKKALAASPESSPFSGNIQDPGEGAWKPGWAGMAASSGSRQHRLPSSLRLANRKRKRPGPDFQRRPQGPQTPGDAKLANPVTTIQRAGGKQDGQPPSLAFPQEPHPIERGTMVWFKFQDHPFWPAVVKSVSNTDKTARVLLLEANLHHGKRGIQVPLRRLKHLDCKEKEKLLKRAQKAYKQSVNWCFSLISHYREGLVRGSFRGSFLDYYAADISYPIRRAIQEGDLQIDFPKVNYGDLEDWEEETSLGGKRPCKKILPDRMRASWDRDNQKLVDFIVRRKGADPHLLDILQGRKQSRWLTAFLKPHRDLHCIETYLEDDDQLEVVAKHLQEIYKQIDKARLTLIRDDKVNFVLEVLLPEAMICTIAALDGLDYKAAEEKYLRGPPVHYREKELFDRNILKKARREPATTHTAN

Target	log2 fold change [1]	log2 fold change [2]	log2 fold change [3]	log2 fold change [4]	log2 fold change [5]	log2 fold change [6]	log2 fold change [7]	log2 fold change [8]	log2 fold change [9]	log2 fold change [10]
MSANTD2 (UniProt Q6P1R3)	0.047	0.012	–	–	–	–	–	–	–	–
NDUFA7 (UniProt M0R0N0)	–	–	-0.109	-0.136	–	–	–	–	–	–
NA, A0A494C071	0.03	-0.141	-0.1	–	-0.011	-0.038	-0.034	0.013	–	–
NAP1L1 (UniProt B7Z9C2)	–	–	-0.04	0.359	-0.147	-0.058	-0.052	0.111	–	–
NA, A0A1W2PSA9	–	-0.27	–	–	–	-0.13	–	–	0.004	0.122
OAF (UniProt Q86UD1)	–	–	–	0.009	–	–	–	–	-0.041	-0.013
NA (UniProt J3KR12)	-0.1	–	-0.159	–	-0.191	–	0.053	0.046	0.011	0.017
NNMT (UniProt P40261)	-0.026	-0.006	0.06	-0.026	0.035	-0.028	0.276 (active)	-0.002	–	–
MRM2 (UniProt Q9UI43)	–	0.104	–	-0.075	–	-0.119	–	0.057	–	–
MOB2 isoform 3 (UniProt Q70IA6)	-0.15	0.106	-0.061	-0.01	–	–	–	-0.037	0.039	-0.021
MYSM1 (UniProt Q5VVJ2)	–	–	0.291	–	-0.264	–	0.153	–	-0.022	-0.061
NOS1AP (UniProt O75052)	-0.073	0.154	-0.061	-0.026	–	–	–	–	0.07	1.38 (active)
NUDT7 (UniProt P0C024)	-0.467	0.039	0.205	0	-0.02	–	-0.231	0.129	-0.52	0.207
MYLK (UniProt Q15746)	–	-0.136	-0.101	-0.207	-0.051	–	-0.051	-0.269	0.524	-0.181
NCBP2AS2 (UniProt Q69YL0)	–	-0.008	0.07	-0.869 (active)	–	0.21	–	0.089	-0.01	0.026
NOLC1 isoform 3 (UniProt Q14978)	–	–	–	0.151	–	–	–	–	–	–

— the supplement of paper PMC10849652
